In PubChem BioAssay (EPA / NIEHS) one finds outcome and AC50 data, which are given here for 17 compounds.

Each structure is given as a SMILES string. Several values for one entry are separate records, joined by “and”; a condition that tells them apart may be missing. Identical values can stand only once. Results filed as inconclusive are left out. More than one record can exist for a structure, and the calls need not agree. Activity calls are given as the source filed them. Rule for the calls, unless noted: active = hit-call score of the fitted dose curve at least 0.9, where 1 is the maximum; inactive = score below 0.9.

A short description of assay [1]: APR_HepG2_CellCycleArrest_1hr: Apredica 1-hour HepG2 Assay for Cell Cycle Arrest (AID 2282666). The settings on record: high-content imaging, actives raise or lower the signal. A digest of the protocol: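 Cell cycle arrest scored from nuclear DNA content (Hoechst 33342) using high-content imaging of fixed HepG2 cells after 1 h treatment across 0.39–200 uM, in duplicate. Gain or loss fitted relative to 0.5% DMSO.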

Assay [2] is described as follows: APR_HepG2_CellLoss_1hr: Apredica 1-hour HepG2 Assay for Cell Loss (AID 2282668).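 Note: curves fitted both ways against DMSO so gain or loss of cells counts.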 Conditions: high-content imaging. A digest of the protocol: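 Cell number comes from high-content imaging of Hoechst-labelled nuclei in fixed HepG2 cells. Cells were exposed for 1 h to ten concentrations from 0.39 to 200 uM in 0.5% DMSO. Gain or loss was fitted against DMSO controls.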

Assay [3] is described as follows: APR_HepG2_MicrotubuleCSK_1hr: Apredica 1-hour HepG2 Assay for Microtubule CSK Stabilty (AID 2282669). The settings on record: HepG2 microtubule cytoskeleton imaging, actives raise or lower the signal. Summed up: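 Alpha-tubulin immunofluorescence, imaged by automated high-content microscopy with Hoechst nuclear segmentation, measured cytoskeletal change after 1 h dosing of HepG2 at 0.39–200 uM in 0.5% DMSO. Activity fitted in both directions relative to DMSO.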

The nature of assay [4]: APR_HepG2_NuclearSize_1hr: Apredica 1-hour HepG2 Assay for Nuclear Size (AID 2282670). Conditions: high-content imaging, actives raise or lower the signal. Summed up: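 Nuclear size measured by high-content imaging of Hoechst 33342 nuclear stain after formaldehyde fixation; human HepG2 line exposed 1 hr to compounds at 0.39–200 uM in 0.5% DMSO, with bidirectional curve fitting relative to DMSO.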

Assay [5] in a line: APR_HepG2_MitoticArrest_1hr: Apredica 1-hour HepG2 Assay for Mitotic Arrest (AID 2282672). Conditions: high-content imaging, actives raise or lower the signal. A digest of the protocol: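 Ten-point concentration series (0.39 to 200 uM, duplicates, 0.5% v/v DMSO) applied to human HepG2 liver cells for 1 hr. High-content imaging of phospho-histone H3 and Hoechst-stained nuclei after fixation and permeabilization; DMSO-normalised bidirectional fit.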

Assay [6] in a line: APR_HepG2_P-H2AX_1hr: Apredica 1-hour HepG2 Assay for H2AX Phosphorylation (AID 2282673). The settings on record: high-content imaging, actives raise or lower the signal. A digest of the protocol:
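Phospho-H2A.x immunofluorescence (1:200, FITC secondary) plus Hoechst nuclear stain, quantified by high-content imaging in HepG2 after 1 hr compound exposure. Ten concentrations, 0.39 to 200 uM, in duplicate with 0.5% DMSO; fit both directions against DMSO.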

The nature of assay [7]: APR_HepG2_MitoMass_1hr: Apredica 1-hour HepG2 Assay for Mitochondrial Mass (AID 2282674). Conditions: high-content imaging, actives raise or lower the signal. A digest of the protocol: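 Mitochondrial mass is taken from MitoTracker Red CMXRos (250 nM, 30 min, pre-fixation) fluorescence imaged at 20x in HepG2 cells. Exposure lasted 1 hr across ten concentrations, 0.39 to 200 uM, 0.5% DMSO; DMSO baseline, bidirectional fitting.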

The nature of assay [8]: APR_HepG2_CellCycleArrest_24hr: Apredica 24-hour HepG2 Assay for Cell Cycle Arrest (AID 2282905).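 Note: cell cycle arrest scored as ratio of 2N to 4N nuclear DNA content.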 The settings on record: imaging, actives raise or lower the signal. Summed up:
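Compounds (0.39 to 200 uM, final DMSO 0.5% v/v) are applied to HepG2 cells for 24 hours; cells are then fixed, permeabilized and nuclei labeled with Hoechst 33342. Automated imaging measures DNA content, and activity is fitted in both directions against DMSO.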

A short description of assay [9]: ACEA_ER_80hr: ACEA Biosciences xCELLigence Real-Time Cell Analysis on Estrogen Receptor Agonism for Proliferation (AID 2282667; active = hit-call score of the fitted dose curve at least 0.9, where 1 is the maximum). The settings on record: T47D proliferation, impedance (xCELLigence), 80 h. A digest of the protocol: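 Impedance readout (RT-CES) of T47D proliferation at 80 h post-dose; gain of signal vs DMSO baseline. Compounds: 8 conc, 1:4 serial, top 100 uM final, ≤0.5% DMSO; biological duplicate.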

A short description of assay [10]: APR_HepG2_MitoMembPot_1hr: Apredica 1-hour HepG2 Assay for Mitochondrial Membrane Potential (AID 2282675). Conditions: imaging, actives raise or lower the signal. A digest of the protocol:
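Mitochondrial membrane potential read as MitoTracker Red CMXRos intensity by automated imaging of fixed HepG2 cells. Dye at 250 nM for 30 min pre-fixation; compounds 0.39 to 200 uM for 1 hour, duplicate wells, 0.5% DMSO.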

With `CCCCCOC(=O)COc1cc(N2C(=O)C3=C(CCCC3)C2=O)c(F)cc1Cl`, the compound was classed as inactive in [1], in [2], in [3], in assay [4], in [5] and in [6]. Besides, the compound was called inactive in assay [7] and in assay [8].

Turning to `CCCN(CCC)C(=O)SCC`, the result in [1], in assay [9], in assay [2], in [3], in assay [4] and in [5] was inactive. The result in assay [6] and in [8] was inactive.

Turning to `S=C([S-])NCCNC(=S)[S-].[Mn+2]`, the compound was classed as inactive in assay [1], in assay [2], in [3], in assay [4], in [5] and in assay [6]. Also, the result in assay [7] and in [8] was inactive.

Turning to `CC1(C)C(C=C(Cl)Cl)C1C(=O)OCc1cccc(Oc2ccccc2)c1` (stereo not drawn), the compound was classed as inactive in assay [1], in assay [9], in [2], in [3], in [4] and in [5]. Besides, the compound was called inactive in assay [6] and in assay [8].

Broadly, the AC50 is the concentration giving half of the maximal activity seen. On to `CCCN(CCC)c1c([N+](=O)[O-])cc(C(F)(F)F)c(N)c1[N+](=O)[O-]`, for which the outcome in [1], in [9], in [2], in [3], in assay [4] and in assay [5] was inactive. The call in [10] and in assay [8] was inactive. For the same compound, the AC50 is 109 µM (active) in assay [6] and 158 µM (active) in [7].

For the compound `CSC(=O)c1cccc2nnsc12`, the call in [1], in assay [2], in assay [3], in assay [4], in assay [5] and in assay [6] was inactive. Moreover, the compound was called inactive in assay [10] and in [8].

`O=C(c1ccccc1)C1CCCCC1`: the AC50 in [9] is 9.92 µM (active) and 6.21 µM (active) and 50 µM (active). Also, the compound was classed as inactive in assay [8].

As to `C#C[C@]1(O)CC[C@H]2[C@@H]3CCC4=CC(=O)CC[C@@H]4[C@H]3CC[C@@]21CC`, in assay [9], the AC50 was 2.58 nM (active) and 3.4 nM (active) and 143 nM (active). The compound was called inactive in assay [8].

As for `O=C(c1ccc(O)cc1O)c1ccc(O)cc1O`, the half-maximal activity concentration (AC50) in [9] is 756 nM (active) and 805 nM (active) and 548 nM (active). Moreover, the outcome in assay [8] was inactive.

Take `CCCCOCCOCCOCc1cc2c(cc1CCC)OCO2`: the compound was classed as inactive in assay [1], in [2], in [3], in [4], in [5] and in assay [6]. Besides, the compound was classed as inactive in [8].

In the case of `CC(C)CCCCCCc1ccc(O)cc1`, the AC50 in [9] is 320 nM (active) [middle of 4 runs]; in [8] it was 96.8 µM (active).

With `Oc1ccc(C(c2ccc(O)cc2)C(Cl)(Cl)Cl)cc1`, the result in assay [1], in assay [2], in assay [3], in assay [4], in [5] and in [6] was inactive. The call in assay [8] was inactive.

On to `COC(=O)c1c(Cl)nn(C)c1S(=O)(=O)NC(=O)Nc1nc(OC)cc(OC)n1`, for which the outcome in assay [1], in [2], in assay [3], in assay [4], in assay [5] and in [6] was inactive. Also, the compound was classed as inactive in assay [8].

Regarding `CCOC(=O)[C@H](C)Oc1ccc(Oc2nc3ccc(Cl)cc3o2)cc1`, the outcome in assay [1], in assay [2], in assay [3], in assay [4], in assay [5] and in assay [6] was inactive. The result in [8] was inactive.

Consider `CCCCC(CC)COC(=O)c1ccccc1C(=O)O` (stereo not drawn), for which the outcome in assay [1], in [2], in [3], in assay [4], in assay [5] and in assay [6] was inactive. Besides, in [8], the outcome was inactive.

For the compound `CC(=O)S[C@@H]1CC2=CC(=O)CC[C@]2(C)[C@H]2CC[C@@]3(C)[C@@H](CC[C@@]34CCC(=O)O4)[C@H]12`, in assay [9], the AC50 is 10.7 µM (active) and 174 nM (active); the compound was classed as inactive. In addition, the AC50 in assay [8] was 37.4 µM (active).

Regarding `COC(=O)c1ccc(CNS(C)(=O)=O)cc1S(=O)(=O)NC(=O)Nc1nc(OC)cc(OC)n1`, the call in assay [1], in assay [2], in assay [3], in [4], in [5] and in assay [6] was inactive. Also, in [8], the result was inactive.
